These results are taken from ChEMBL document CHEMBL3433997, “St. Jude Leishmania screening dataset” (2016).

What all share (assay type): functional
For assay [1], the target named is Solute carrier family 2, facilitated glucose transporter member 1 (Homo sapiens) (UniProt P11166). The experiment in a line: ST_JUDE_LEISH: Cytotoxicity at 2uM final concentration against transgenic Leishmania Mexicana promastigotes LmGLUT1 that are glucose transport deficient and complemented with the human glucose transporter GLUT1. Activity is measured by DNA content using SYBR green in vitro.

Assay [2] addresses Hexose transporter 1 (Plasmodium falciparum) (UniProt O97467). The experiment in a line: ST_JUDE_LEISH: Cytotoxicity at 2uM final concentration against transgenic Leishmania Mexicana promastigotes LmPfHT that are glucose transport deficient and complemented with the Plasmodium falciparum hexose transporter. Activity is measured by DNA content using SYBR green in vitro.
Assay [3] concerns the target Glucose transporter (Leishmania mexicana) (UniProt O61059). Put plainly: ST_JUDE_LEISH: Cytotoxicity at 2uM final concentration against transgenic Leishmania Mexicana promastigotes LmGT2 that are glucose transport deficient and complemented with the L. Mexicana glucose transporter 2. Activity is measured by DNA content using SYBR green in vitro.

As a reminder, the inhibition is the change of the read-out against control, counted positive when it falls.

Structures are written as SMILES.

Solute carrier family 2, facilitated glucose transporter member 1 (Homo sapiens), sequence (P11166 whole entry): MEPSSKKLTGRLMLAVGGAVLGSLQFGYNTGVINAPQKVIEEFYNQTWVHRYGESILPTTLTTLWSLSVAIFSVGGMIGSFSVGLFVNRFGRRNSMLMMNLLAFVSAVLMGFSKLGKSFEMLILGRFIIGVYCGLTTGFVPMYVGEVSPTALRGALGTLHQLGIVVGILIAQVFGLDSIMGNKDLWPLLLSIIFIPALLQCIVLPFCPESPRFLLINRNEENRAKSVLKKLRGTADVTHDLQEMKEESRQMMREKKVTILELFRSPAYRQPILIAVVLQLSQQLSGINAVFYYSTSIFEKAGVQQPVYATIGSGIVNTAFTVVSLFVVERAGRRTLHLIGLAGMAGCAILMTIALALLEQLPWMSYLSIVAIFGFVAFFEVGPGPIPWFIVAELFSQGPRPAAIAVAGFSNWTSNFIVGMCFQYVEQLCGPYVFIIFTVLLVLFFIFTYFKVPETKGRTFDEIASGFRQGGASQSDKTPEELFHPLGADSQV

In the case of `COc1ccc(Cn2c(=O)[nH]c3cc(C(=O)NC4CCN(Cc5ccccc5)CC4)ccc3c2=O)cc1`, the inhibition in assay [1] amounted to 2.2%; in assay [2] it was 0.63%; in assay [3], 2.59%.

For `COc1ccc2nccc([C@@H](O)CN3CCC(NC(=O)C(c4cc5ccccc5s4)N4CC(C)OC(C)C4)CC3)c2c1` (stereo partly specified), the inhibition in assay [1] turned out to be 4.19%; in assay [2], 2.81%; in assay [3], 3.57%.

With `CC1(C)N=C(N)N=C(N)N1c1ccc2ccccc2c1`, the inhibition in assay [1] was 3.26%; in assay [2] it was 3.3%; in assay [3] it was 4.01%.

As to `CCCN(CCC)CCCN(CCCN(CCC)CCC)c1cc(C)nc(Nc2ccc3cc(Br)ccc3c2)n1`, the inhibition stood at 50.9% in assay [1], 35.1% in assay [2] and 37.8% in assay [3].

`CCC(Cc1cnc2nc(N)nc(N)c2n1)c1ccc(C(=O)O)cc1` (stereo unspecified): the inhibition came to 1.41% in assay [1], 1.88% in assay [2] and 2.49% in assay [3].

`N=C(N)Nc1ccc(OCCCCCOc2ccc(NC(=N)N)c(Cl)c2)cc1Cl`: the inhibition in assay [1] is -0.79%; in assay [2], -1.31%; in assay [3], -2.62%.

As for `CCN(CCCN1CCCCC1)c1cc(C)nc(Nc2ccc(C)c(Cl)c2)n1`, the inhibition in assay [1] was 3.02%; in assay [2], 2.33%; in assay [3] it was 1.16%.

As to `N#Cc1ccc(C(=O)Nc2ccc(Cl)c(N3CCN(CCc4ccccc4)CC3)c2)cc1`, the inhibition in assay [1] was 8.77%; in assay [2], 7.95%; in assay [3], 7.85%.

For `Cc1cc(C2CCN(CCCCNC(=O)c3ccc(-c4ccc(C(F)(F)F)cc4)cc3)CC2)c(C)cc1OCCO`, the results for the inhibition in assay [1], in assay [2] and in assay [3] were 5.21%, 5.28% and 2.63%, respectively.

As to `CC(C)CCN1CCC(Oc2ccc(NC(=O)c3ccccc3)cc2Cl)CC1`, the inhibition in assay [1] stood at 1.25%; in assay [2], 3.09%; in assay [3] it was 2.86%.

As for `CC1Cc2ccccc2N1S(=O)(=O)c1cc(OCC(F)(F)F)ccc1OCC(F)(F)F` (stereo unspecified), the inhibition in assay [1] came out at 4.69%; in assay [2], 3.54%; in assay [3], 3.67%.

Consider `Oc1ccc(CCNc2nc(NCCCOc3ccccc3-c3ccncc3)nc(N3CCNCC3)n2)cc1`, for which the figures for the inhibition in assay [1], in assay [2] and in assay [3] were 3.68%, 5.15% and 5.3%, respectively.

Consider `CCOc1cc(C(=O)N[C@@H](Cc2ccccc2)[C@H](O)CNCc2cc(OC)cc(OC)c2)cc(N2CCCS2(=O)=O)c1`, for which the inhibition in assay [1] is -0.26%; in assay [2] it was -0.9%; in assay [3], 1.04%.

Take `Cc1ccc(NC(=O)Nc2ccc(Cl)c(C(F)(F)F)c2)cc1-c1ccc(C(=O)NCCN2CCOCC2)cc1`: the inhibition in assay [1] turned out to be 8.1%; in assay [2], 5.32%; in assay [3], 5.24%.

On to `CC1(C)N=C(N)N=C(N)N1OCc1ccc2c(c1)OCO2`, for which the results for the inhibition in assay [1], in assay [2] and in assay [3] were 9.15%, 6.63% and 13.4%, respectively.

For `Cc1cc(N2CCCN(CC3CCCCC3)CC2)nc(Nc2ccc(Br)cc2)n1`, the inhibition in assay [1] was 1.81%; in assay [2], 6.86%; in assay [3] it was -2.12%.

Take `CC(C)NCc1ccc(-c2cccc(NC(=O)c3cccc(Cl)c3)c2)cc1`: the inhibition in assay [1] was found to be 17.7%; in assay [2], 12.9%; in assay [3], 10.7%.

Regarding `CC1CCCC(NC(=O)CCOc2ccccc2)C1` (stereo unspecified), the figures for the inhibition in assay [1], in assay [2] and in assay [3] were 7.23%, 6.34% and 6.88%, respectively.

Turning to `COc1ccc2nc3cc(Cl)ccc3c(NCCc3ccccc3)c2c1`, the inhibition is 1.15% in assay [1], 1.24% in assay [2] and -0.37% in assay [3].

`COc1ccc2c(N/N=C/c3cccc([N+](=O)[O-])c3)ccnc2c1`: the inhibition in assay [1] was -2.24%; in assay [2] it was -3.16%; in assay [3], -0.29%.

Take `COc1cc(C)nc2ccc(NC(=O)Nc3ccc([N+](=O)[O-])cc3C)cc12`: the inhibition amounted to 3.91% in assay [1], 2.99% in assay [2] and 3.97% in assay [3].

In the case of `Oc1ccc(Br)cc1-c1nc2ccc(Cl)cc2nc1-c1cc(Br)ccc1O`, the inhibition in assay [1] worked out at 1.9%; in assay [2], 1.4%; in assay [3] it was 2.66%.

Consider `CCOc1ccc2c(=NN=Cc3ccccc3OC)cc(C)[nH]c2c1`, for which the figures for the inhibition in assay [1], in assay [2] and in assay [3] were 7.35%, 7.09% and 6.71%, respectively.

Consider `Cc1ccc(C(=O)Nc2cccc(CN3CCCN(Cc4ccc(O)cc4)CC3)c2)cc1`, for which the results for the inhibition in assay [1], in assay [2] and in assay [3] were 1.89%, 0.24% and -7.6%, respectively.

Take `Cc1[nH]c(C)c(-c2ccc(-c3ccc(OC(F)(F)F)cc3)nc2)c(=O)c1Cl`: the inhibition was -0.94% in assay [1], -0.29% in assay [2] and 0.22% in assay [3].

For `COc1ccc2c(c1)nc(CNC(=N)N)n2Cc1ccc(Cl)cc1`, the inhibition in assay [1] was determined as 1.63%; in assay [2] it was 1.08%; in assay [3] it was 1.85%.

Turning to `Cc1ccc2c(=NN=Cc3ccc(N(C)C)cc3)cc(C)[nH]c2c1`, the values for the inhibition in assay [1], in assay [2] and in assay [3] were 1.24%, 2.71% and -5.38%, respectively.

As to `O=C(Nc1ccc(OC2CCN(Cc3ccc(F)cc3)C2)c(Cl)c1)c1ccccc1` (stereo unspecified), the figures for the inhibition in assay [1], in assay [2] and in assay [3] were 8.62%, 9.58% and 4.94%, respectively.

With `C(=NN=c1cc(-c2ccccc2)[nH]c2ccccc12)c1cccnc1`, the figures for the inhibition in assay [1], in assay [2] and in assay [3] were 15.1%, 11.7% and 6.62%, respectively.

Consider `CN(C(=O)Cc1ccc(Cl)c(Cl)c1)C1CCN(CCCCCNC(=O)/C=C/c2ccc(Cl)c(Cl)c2)CC1`, for which the inhibition in assay [1] is 4.46%; in assay [2], 3.72%; in assay [3], 3.27%.

For the molecule `COc1ccccc1C1CCN(C2CCC(NC(=O)/C=C/c3ccc(OC(F)(F)F)cc3)CC2)CC1` (stereo unspecified), the inhibition was 0.94% in assay [1], 1.54% in assay [2] and 2.36% in assay [3].

Take `COC(=O)c1ccc(Nc2nccc(Nc3ccc(Oc4ccccc4)cc3)n2)cc1`: the inhibition in assay [1] came out at 5.22%; in assay [2], 9.95%; in assay [3] it was 2.57%.

Take `CN(C)c1ccc(-c2csc(C(=O)NC3CCN(Cc4ccc(C(C)(C)C)cc4)C3)c2)cc1` (stereo unspecified): the inhibition in assay [1] was found to be 5.6%; in assay [2] it was 5.58%; in assay [3], 5.56%.

As for `c1ccc2[nH]c(-c3ccc(-c4ccc(CNC5CC5)cc4)s3)nc2c1`, the values for the inhibition in assay [1], in assay [2] and in assay [3] were 0.93%, 0.48% and -2.14%, respectively.

With `CN1CCN(Cc2cccc(-c3ccc4c(Nc5cc(O)c(Cl)cc5F)ccnc4c3)c2)CC1`, the figures for the inhibition in assay [1], in assay [2] and in assay [3] were 2.16%, 6.74% and 13%, respectively.

In the case of `CN(C)CCN1CCN(CCCN2c3ccccc3Sc3ccc(C(F)(F)F)cc32)CC1`, the values for the inhibition in assay [1], in assay [2] and in assay [3] were 3.37%, 3.77% and 3.66%, respectively.

With `CN1CCN(CC(=O)Nc2ccc(-c3ccc(-c4nc5ccccc5[nH]4)s3)cc2)CC1`, the inhibition in assay [1] worked out at 1.26%; in assay [2], 3.57%; in assay [3], 2.3%.

As to `Cn1c(=N)n(CC(=O)N2CCc3ccc(Cl)cc3C2Cc2ccc(Cl)c(Cl)c2)c2ccccc21` (stereo unspecified), the inhibition in assay [1] turned out to be 0.36%; in assay [2], 1.29%; in assay [3], 5.67%.

For `CC(C)N1CCN(C(=O)c2ccc(CNCCCN3CCN(c4cccc(Cl)c4Cl)CC3)o2)CC1`, the inhibition in assay [1] is -2.44%; in assay [2], -1.41%; in assay [3], -1.3%.

Regarding `Cc1cc(N[C@@H](CC(C)C)C(=O)NCCc2ccccc2)nc(NCCc2ccc(F)cc2)n1`, the results for the inhibition in assay [1], in assay [2] and in assay [3] were -0.03%, 0.66% and -1.31%, respectively.

As to `O=C(/C=C/c1ccc(Cl)c(Cl)c1)NCCCCCN1CCCN(C(=O)Nc2ccc(OC(F)F)cc2)CC1`, the inhibition in assay [1] is 3.05%; in assay [2] it was 1.15%; in assay [3] it was 0.91%.

Take `O=[N+]([O-])c1ccc(C(O)CNCCc2ccccc2)cc1OCc1ccccc1` (stereo unspecified): the results for the inhibition in assay [1], in assay [2] and in assay [3] were 14.1%, 14% and 15%, respectively.

As to `CCCCn1c(C(C)Oc2ccc(Cl)cc2Cl)nc2cc(S(N)(=O)=O)ccc21` (stereo unspecified), the inhibition was -0.86% in assay [1], -1.81% in assay [2] and -1.84% in assay [3].

As for `O=C(N[C@H]1CCN(Cc2ccc(OCCCN3CCCCC3)cc2)C1)c1ccc(Oc2ccccc2)cc1`, the inhibition in assay [1] was 72.1%; in assay [2] it was 19.9%; in assay [3], 13.7%.

Regarding `CCCC(N)C(=O)NC1CCN(c2c(F)c(N)c3c(=O)c(C(=O)O)cn4c3c2Oc2ccccc2-4)C1` (stereo unspecified), the results for the inhibition in assay [1], in assay [2] and in assay [3] were 82.5%, 82.6% and 76.2%, respectively.

With `CC(C)c1ccc(CN2CCC(CNC(=O)c3cc(-c4ccc(N(C)C)cc4)cs3)C2)cc1` (stereo unspecified), the results for the inhibition in assay [1], in assay [2] and in assay [3] were 2.27%, 3.51% and 2.27%, respectively.

In the case of `COc1ccc2nccc(N3CCC(NCCNCc4ccc5c(n4)NC(=O)CS5)C3)c2n1` (stereo unspecified), the inhibition in assay [1] stood at 3.26%; in assay [2], 4.23%; in assay [3], 4.55%.
